Sampled rows, rich in hits. Any-hit rate of the full collection: about 3.6%.
Pf apPOL inh = Pf-apPOL inhibitors, biochemical, fluorescence; 0.25% of 210,000 active; Recombinant Pf-apPOL, molecular beacon fluorescence, 1.5 h; AID 1794808, 2022; inhibition, % at 10 µM; Plasmodium falciparum apicoplast DNA polymerase (apPOL)
mHTT-CaM PPI inh = mutant huntingtin-calmodulin interaction inhibitors – biochemical, AlphaScreen, primary screen. inhibition, % at 15 µM. AlphaScreen His-mHTT/GST-CaM binding, luminescence. P42858. 3.6% of 190,000 active
A number is an active result. No stated cut-off is given here; in the data, active means inhibition above about 50%; inactive means the rest.

`Cc1cc(Nc2ccc(C(N)=O)cc2)nc(-n2nc(C)cc2C)n1` gave Pf apPOL inh inactive and mHTT-CaM PPI inh 94.9.
`NC(=NOC(=O)c1cccc(C(F)(F)F)c1)c1cc2nccc(-c3cccc(C(F)(F)F)c3)n2n1` gave Pf apPOL inh inactive.
Screening CCN1c2cc(C)ccc2-n2cccc2C12CCN(C(=O)Nc1ccccc1C)CC2 returned Pf apPOL inh inactive and mHTT-CaM PPI inh inactive.
Screening Cc1cc2c(cc1C)N[C@]1(C[C@H]3CCC(=O)N4CC[C@@H](C1)[C@@H]34)C(=Nc1ccccc1C)N2 returned Pf apPOL inh inactive and mHTT-CaM PPI inh inactive.
Cc1cc(C(=O)Nc2ccc(NC(=O)c3ccccc3)cc2)ccc1[N+](=O)[O-] was read as Pf apPOL inh inactive and mHTT-CaM PPI inh inactive.
Cc1cccc(C(=O)N2CCC(CCOc3ccccc3)CC2)c1 was read as Pf apPOL inh inactive and mHTT-CaM PPI inh inactive.
CCn1c(SCC(=O)Nc2ccc(Cl)c(Cl)c2)nnc1-c1cccs1 was read as Pf apPOL inh inactive and mHTT-CaM PPI inh inactive.
Screening O=S(=O)(c1ccc(-c2csc(=Nc3ccccc3)n2CCCO)cc1)N1CCCCC1 returned Pf apPOL inh inactive and mHTT-CaM PPI inh 51.
For Cc1ccc(CCNC(=O)c2nnn3c2COC(c2ccc(Cl)cc2)C3)cc1 (configuration not stated) the results were Pf apPOL inh inactive and mHTT-CaM PPI inh inactive.
Screening O=[N+]([O-])c1ccc(Nc2nc(-c3ccncc3)cs2)cc1 returned Pf apPOL inh inactive and mHTT-CaM PPI inh inactive.
For Cc1nc2ncccn2c1-c1csc(Nc2ccccc2)n1 the results were Pf apPOL inh inactive and mHTT-CaM PPI inh 97.0.
For O=c1cc2oc3cc(O)c(-c4ccc(O)cc4O)cc3nc-2cc1-c1ccc(O)cc1O the results were mHTT-CaM PPI inh 100.
For Cc1ccc(C(=O)N2CCCC2C(=O)NC2CC2)cc1 (configuration not stated) the results were Pf apPOL inh inactive and mHTT-CaM PPI inh inactive.
Screening O=Cc1cn[nH]c1-c1ccccc1 returned Pf apPOL inh inactive and mHTT-CaM PPI inh inactive.
For O=C(NCCSc1c[nH]c2ccccc12)c1c(F)cccc1Cl the results were Pf apPOL inh inactive and mHTT-CaM PPI inh inactive.
COc1ccc(/C=C/c2ccccc2)cc1[C@H]1[C@@H]2C=CCC[C@@]2(C)C(=O)N1Cc1ccccc1 was read as Pf apPOL inh inactive and mHTT-CaM PPI inh inactive.
`CCOc1ccccc1NS(=O)(=O)c1ccc2[nH]c3c(c2c1)CCCCC3` gave Pf apPOL inh inactive and mHTT-CaM PPI inh inactive.
For O=C(CC(=O)Nc1ccccc1)Nc1ccccc1 the results were Pf apPOL inh inactive and mHTT-CaM PPI inh inactive.
Screening Cc1ccc(C)c(NC(=O)c2csc(-c3ccc(N4CCCC4)nc3)n2)c1 returned Pf apPOL inh inactive and mHTT-CaM PPI inh inactive.
For COc1cc(-c2nc3cc(C(C)(C)C)ccc3o2)ccc1O the results were Pf apPOL inh inactive and mHTT-CaM PPI inh 56.
O=C(CCc1ccccc1)N1CCCC1c1ccc(Cl)cc1 (configuration not stated) was read as Pf apPOL inh inactive and mHTT-CaM PPI inh inactive.
For Cn1cnc2cc(NCc3ccc(Br)cc3)ccc21 the results were Pf apPOL inh inactive and mHTT-CaM PPI inh inactive.
For COc1cccc2c1NC(c1ccc([N+](=O)[O-])cc1)C1CC=CC21 (configuration not stated) the results were Pf apPOL inh inactive and mHTT-CaM PPI inh 70.
CNc1nccc(N2CCC(CC(=O)NCCOC)CC2)n1 was read as Pf apPOL inh inactive and mHTT-CaM PPI inh inactive.
CC(=O)Nc1ccc(S(=O)(=O)NCCC(c2ccccc2)c2ccccc2)cc1 was read as Pf apPOL inh inactive and mHTT-CaM PPI inh inactive.
For COCCCN1COc2ccc3c(=O)c(-c4ccc(Cl)cc4)c(C)oc3c2C1 the results were Pf apPOL inh inactive and mHTT-CaM PPI inh inactive.
`COc1ccc(CNC(=O)c2cccc(N3CCNC(c4ccccc4)C3)n2)c(OC)c1` (configuration not stated) gave Pf apPOL inh inactive and mHTT-CaM PPI inh 97.
`COc1ccc(C(NC(=O)c2cccc(OC)c2)c2cc(Cl)c3cccnc3c2O)cc1` (configuration not stated) gave Pf apPOL inh inactive and mHTT-CaM PPI inh inactive.
Screening COc1ccc(CCN2CC(C(=O)NCC3CCCCC3)CC2=O)cc1OC (configuration not stated) returned Pf apPOL inh inactive and mHTT-CaM PPI inh inactive.
Screening CC(=O)Nc1cccc(N=Cc2cc(Cc3ccccc3)cc([N+](=O)[O-])c2O)c1 returned Pf apPOL inh inactive and mHTT-CaM PPI inh 51.
NC(=O)c1cccc(C(N)=O)c1F was read as Pf apPOL inh inactive.
Screening O=[N+]([O-])c1cc(C=Nc2c(-c3ccco3)nc3ccccn23)ccc1Cl returned Pf apPOL inh inactive and mHTT-CaM PPI inh inactive.

Screening data (PubChem)
